NPC1 prom act – activators of NPC1 promoter; 2.4% of 320,000 active; AID 485313; Potency, µM (top dose mostly 9.22 µM), without a hit: at the top dose activation, hits mostly activators; Huh7 NPC1 promoter luciferase reporter, 24 h; note: % of control where 0% means no effect; nearly all actives have a fitted effect of over 60% in size
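Cells: Huh7 expressing luciferase under the NPC1 promoter, 1500/well. Seeded 2 h, compound added, incubated 24 h at 37 °C. Luciferase reagent, 10 min ambient, then luminescence.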
FLuc modulator – firefly luciferase modulation, counter-screen for miR-21 project; P08659; purified FLuc, Km substrates, luminescence inhibition; Potency, µM (titrated, usually from 57.5 µM), for inactives: at the top dose activity change, negative = inhibition, most hits filed as inhibitors; 6.9% of 360,000 active; AID 588342;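 note: plate controls were vehicle for no effect and reference inhibitor for full effect; nearly all actives have a fitted effect of over 55% in size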
Target sequence (P08659 whole entry, looked up): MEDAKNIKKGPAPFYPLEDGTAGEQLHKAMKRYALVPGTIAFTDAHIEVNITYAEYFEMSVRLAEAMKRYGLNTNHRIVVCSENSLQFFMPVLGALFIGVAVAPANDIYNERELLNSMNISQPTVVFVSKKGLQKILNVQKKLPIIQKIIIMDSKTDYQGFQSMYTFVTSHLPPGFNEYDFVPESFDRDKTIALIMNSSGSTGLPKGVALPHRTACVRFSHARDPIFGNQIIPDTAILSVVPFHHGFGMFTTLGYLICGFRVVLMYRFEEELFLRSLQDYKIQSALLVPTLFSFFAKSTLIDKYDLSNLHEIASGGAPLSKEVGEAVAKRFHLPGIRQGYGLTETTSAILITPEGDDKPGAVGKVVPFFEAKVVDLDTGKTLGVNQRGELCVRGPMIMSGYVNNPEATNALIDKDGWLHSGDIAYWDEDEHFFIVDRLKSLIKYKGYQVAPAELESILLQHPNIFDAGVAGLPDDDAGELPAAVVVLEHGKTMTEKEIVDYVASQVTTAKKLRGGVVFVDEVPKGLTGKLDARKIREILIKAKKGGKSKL
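Purified P. pyralis luciferase (10nM final) with 10uM D-luciferin and 10uM ATP (Km levels) in 50mM Tris acetate pH 7.5, 10mM Mg acetate, 0.01% Tween-20, 0.05% BSA; qHTS 6-point titration, ~60 µM downward; luminescence read.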
SMN2 splice up – increases expression of the SMN2 splice variant | HEK293 SMN2-luciferase splicing reporter, luminescence, 30-36 h | Potency, µM (doses to about 46.1 µM), inactives show at the highest dose activity change, positive = activation, most hits filed as activators | 2.8% of 210,000 active; note: % of control where 0% means no effect; nearly all actives have a fitted effect of over 55% in size
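qHTS luciferase splicing reporter: luminescence rises when SMN2 exon 7 is included in transfected HEK293 cells. Compound exposure lasted 30-36 h at 37C, with 4.5 mM final sodium butyrate as control, followed by a ONE-Glo read.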
Luc counter – Kinase-Glo luciferase inhibition (counter-screen); Potency, µM (top dose mostly 38.3 µM), without a hit: top-dose activity change, negative = inhibition, hits mostly inhibitors; Q27757; Kinase-Glo luciferase, ATP luminescence, 8 min; 0.28% of 200,000 active; AID 1379; note: % is set by controls: 0 for no effect and ±100 for the full control effect; nearly all actives have a fitted effect of over 60% in size
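Compounds were added to a substrate mix at pH 7.2 (50 mM imidazole, 10 uM ATP, within the enzyme's linear range), followed by Kinase-Glo detection reagent; luminescence was measured after 8 minutes at ambient temperature.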
Rab9 promoter act – Rab9 promoter activation | Huh7 Rab9 promoter-luciferase reporter, luminescence, 24 h | Potency, µM (top dose mostly 9.22 µM), inactives show at the top dose activation, negative = inhibition, most hits filed as activators | 2.8% of 320,000 active | AID 485297; note: % of control where 0% means no effect; nearly all actives have a fitted effect of over 60% in size
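Cells were plated at 1500 per well in reduced-serum medium with 10% FBS and left 2 h. Compound in DMSO was then added for 24 h at 37 °C. Reporter signal was read by luminescence after 10 min with luciferase detection reagent.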
ELG1 genotoxic – inducers of genotoxicity in HEK293T ELG1-luciferase cells. HEK293T ELG1-luciferase reporter, luminescence, 16 h. Potency, µM (top dose mostly 46 µM), without a hit: at the highest dose activity change, positive = activation, hits mostly activators. 1.3% of 330,000 active; note: % of control where 0% means no effect; nearly all actives have a fitted effect of over 60% in size
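After overnight (16 hr) compound treatment at 37 °C, ELG1-luciferase HEK293T cells were lysed with ONE-Glo; luminescence quantified 30 min later at room temperature.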
* = called active by the depositor; ? = inconclusive; . = no result given; [ ] = another dose, or the depositor's remark. This is a sample that favours compounds with a hit; in the whole collection about 7.4% have one here. Calls come from the whole dose curve; as a rule, active = well fitted curve in the direction sought with a large enough effect; inconclusive = small, poorly fitted or top-dose-only effect, or another doubt; inactive = no such curve, though single readings can be large; an effect the other way counts as inactive or inconclusive. Potency is the fitted concentration of half-maximal effect.

SMILES	NPC1 prom act	FLuc modulator	SMN2 splice up	Luc counter	Rab9 promoter act	ELG1 genotoxic
COc1ccc(OCc2cc(C(=O)NC(C)c3cnn(C)c3)no2)c(Cl)c1 (configuration not stated)	?	13.5µM*	.	.	?	?
CSc1ccc(C2C(C#N)=C(N)N(c3ccccc3)C3=C2C(=O)CCC3)cc1 (configuration not stated)	-4.6%	-1.5%[2.3 µM]	25.8%	-0.3%	0.2%	-1.0%
COc1cccc(C2CC(=O)Nc3cc(OC)c(OC)c(OC)c32)c1OC(C)C (configuration not stated)	.	-0.4%	17.8µM*	.	.	.
Cc1ccc(CSc2ncc(Cl)c(C(=O)Nc3nc4ccc(C)cc4s3)n2)cc1	.	-16.0%	2.0%	.	.	.
COC(=O)[C@H](Cc1ccccc1)NC(=O)O[C@@H]1Cc2cc(OC)ccc2O[C@H]1c1cccc(OC)c1	.	.	2.9%	-3.6%	.	.
CCCC(=O)n1nc(-c2ccc(Cl)cc2)nc1SC	27.8%	?	?	0.7%	27.3%	?
O=C(c1ccco1)n1nc(-c2ccccc2)nc1NCc1ccc(F)cc1	.	1.1%	-2.7%	.	.	.
O=[N+]([O-])c1cccc(/C=N/Nc2nc(NCc3ccccc3)nc(N3CCOCC3)n2)c1O	-3.8%	16.9µM*	.	-1.5%	-5.5%	-15.4%
COc1cccc(-c2cc(C(=O)Nc3cccnc3)no2)c1	-1.8%	1.35µM*	-8.0%	-9.3%	-1.4%	?
CCn1c(SCC(=O)N/N=C/c2ccc(OC)c(OC)c2)nc2ccccc21	1.1%	16.9µM*	4.2%	-0.5%	-1.6%	6.2%
Cc1csc2nc(COC(=O)CNC(=O)c3ccccc3Cl)cc(=O)n12	.	2.5%	.	.	.	.
O=S(=O)(Cc1noc(-c2ccc(Cl)cc2)n1)Cc1ccco1	20.9%	?	.	.	25.7%	7.5%
COC(=O)C1=C(C(=O)OC)[C@@H]2N(C)c3ccccc3[C@@]23C[C@@H](C(=O)OC)N(S(=O)(=O)c2ccc([N+](=O)[O-])cc2)C3=N1	.	.	3.2%[9.22 µM]	-5.7%[7.66 µM]	.	.
CCOc1ccc(NC(=O)c2ccccc2OC)cc1	?	12µM*	?	-12.3%	?	?
COCCN(CCOC)c1nc(C)nc2c1nc(-c1ccccc1)n2CCN(C)C	.	.	-6.3%	-4.2%	.	.
CCN(CC)c1ccc(C(=O)OCC(=O)Nc2ccc3[nH]c(=O)[nH]c3c2)cc1	-1.0%	19µM*	2.0%	0.7%	-3.5%	2.8%
COC(=O)C1CCN(C(=O)c2ccc3nc(-c4cccc(OC)c4)oc3c2)CC1	1.78µM*	21.3µM*	.	.	2µM*	?
COc1cc(/C=C/c2noc(-c3ccccc3O)n2)cc(OC)c1OC	21.8%	0.5%	12.7%	-1.3%	26.5%	10.1%
Cc1nnc(SCc2ccc(F)cc2Cl)s1	3.55µM*	23.9µM*	?	-1.5%	?	?
Cc1nc2ccc(NC(=O)c3ccc(Cl)c(NC(=O)c4cccs4)c3)cc2s1	4.3%	13.5µM*	11.5%	-0.2%	-2.3%	0.9%
O=C(O)c1cc(-c2cccnc2)nc2ccc(Br)cc12	-7.0%	?	26.7%	1.5%	-2.2%	-0.9%
Cc1cc(C(=O)CN2CCCC(C)C2)c(C)n1-c1ccc(F)cc1 (configuration not stated)	?	15.1µM*	17.8µM*	0.7%	2.51µM*	?
Nc1c2c(nc3ccc(Br)cc13)N(Cc1ccccc1)CC2	0.3%	16.9µM*	-16.3%	1.6%	-0.4%	-1.9%
O=S1(=O)[C@H]([C@H]2CC3c4ccccc4C2c2ccccc23)[C@@H](N2CCCCC2)[C@@H]1c1ccccc1	.	.	-21.1%[9.22 µM]	-9.0%[7.66 µM]	.	.
Cc1nn(C(=O)c2cccc([N+](=O)[O-])c2C)c(C)c1S(=O)(=O)N1CCOCC1	.	1.6%	.	.	.	.
CCOc1cc(/C=C2\C(=O)N(CCC#N)N=C2C)ccc1OCC(N)=O	-0.9%	-13.8%	26.6%	-1.3%	-7.7%	1.6%
COc1ccc(N2C(=O)C(Cl)=C(NCc3ccccc3)C2=O)cc1	-0.9%	21.3µM*	-0.3%	-3.2%	6.0%	11.9%
O=C(NC1=NCCS1)c1ccc(N2CCCC2=O)cc1	19.7%	-7.9%	?	-0.5%	?	7.8%
CCCCOc1ccc(C(=O)Nc2cc(-c3cn4cccnc4n3)ccc2OC)cc1	.	-9.2%	.	.	.	.
Cc1cn2c(=O)cc(COC(=O)c3cccc(NC(=O)COc4ccccc4)c3)nc2s1	.	0.2%	.	.	.	.
